# Reference: paper PMC5540273 (PLoS ONE, 2017)
# Experiments:
# Settings in all cases: concentration: 1 μM,replicates: in singlicate; n = 1
# [1] = test system: T1, DCAMKL2
# T1 construct: gene DCLK2
# [2] = test system: T2, DCAMKL3
# T2 construct: gene DCLK3
# [3] = test system: DDR1
# [4] = test system: DDR2
# [5] = test system: T3, DLK
# T3 construct: gene MAP3K12
# [6] = test system: T4, DMPK2
# T4 construct: gene CDC42BPG
# [7] = test system: DMPK
# [8] = test system: T5, DRAK1
# T5 construct: gene STK17A
# [9] = test system: T6, DRAK2
# T6 construct: gene STK17B
# [10] = test system: DYRK1A
# 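Also: KINOMEscan kinase panel screen.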
Structure (SMILES),%Inh [1] [%],%Inh [2] [%],%Inh [3] [%],%Inh [4] [%],%Inh [5] [%],%Inh [6] [%],%Inh [7] [%],%Inh [8] [%],%Inh [9] [%],%Inh [10] [%]
COc1cccc(CNC(=O)NC2CCN(c3ccnc(Nc4cc(OC)c(OC)c(OC)c4)n3)C2)c1 (stereo not drawn) [GSK1379765],8,0,1,19,61,69,0,0,0,19
COc1cc2c(Nc3ccc(NC(=O)c4ccccc4)cc3)ncnc2cc1OCCCN1CCOCC1 [GSK301329],26,0,0,0,89,0,0,0,0,25
O=C1NCCc2[nH]c(-c3ccncc3)cc21,0,91.8,17,0,8,0,13,97.2,100,99.7
O=c1[nH]cc(-c2ccc(O)cc2)c2sc(-c3ccncc3)cc12 [GSK1033723],6,5,0,25,12,17,78,31,0,90
Cn1ccc2ncnc(Oc3ccc(NC(=O)Nc4cccc(C(F)(F)F)c4)c(Cl)c3)c21,0,7,99.9,99.9,0,0,0,0,0,0
CC(=O)c1c(-c2ccncc2)[nH]c(-c2ccncc2)c1C [GW493036],3,0,67,0,0,0,23,44,76,99.9
O=C(NCC1CC1)c1ccc(-c2cc(C(=O)NC3CC3)ccc2F)cc1 [GW810445],22,0,0,35,12,0,0,0,0,0
Cn1ccc2ncnc(Oc3ccc(NC(=O)Nc4cc(C(C)(C)C)on4)c(Cl)c3)c21,15,0,100,99.4,0,6,0,11,35,26
Cl.Cl.NC[C@H](CC1CCCCC1)NC(=O)c1ccc(-c2ccnc3[nH]ccc23)s1 [GSK1581428],17,0,0,8,85,100,99.7,94.9,0,54
CNC(=O)c1ccccc1Nc1nc(Nc2cccc(CS(C)(=O)=O)c2)ncc1C.O=CO [GSK1520489],15,0,99.9,95.9,96.6,0,0,91.6,5,95.6
CN(c1ccc2c(c1)nc(NCc1ccc(F)cc1)n2C)c1ccnc(Nc2ccc(CS(C)(=O)=O)cc2)n1.Cl [GW813244],0,0,98.4,100,0,0,0,15,7,0
CCNCC(Cc1ccccc1)NC(=O)c1cc(Br)c(-c2ccnc3[nH]ccc23)s1.Cl.Cl (stereo not drawn) [GSK1383280],0,40,8,18,11,90,23,0,0,37
Cc1ccc(CC(=O)N2CCc3cc(-c4cn(C)c5ncnc(N)c45)ccc32)cc1 [GSK2634758],0,0,61,44,21,68,15,0,0,0
COc1cc2ncn(-c3cc(OCC4CCCCC4)c(C(N)=O)s3)c2cc1OC [GSK204559],25,0,0,0,31,7,0,0,0,21
FC(F)(F)c1cc(Br)cc(Nc2nccc(-c3cnn4ncccc34)n2)c1 [GW810578],15,16,0,16,0,20,15,8,36,99.6
Cc1ccc(C(=O)Nc2ccc(Oc3ccc4nc(NC(=O)C5CC5)cn4c3)c(F)c2)c(=O)n1-c1ccccc1,0,0,98.2,100,35,0,0,0,1,0
CS(=O)(=O)c1cccc(CNc2nc(Nc3ccc4c(c3)[C@@H]3C[C@@H]4CNC3=O)ncc2C(F)(F)F)c1,0,0,0,6,9,0,0,96.3,96.4,6

Structure (SMILES),%Inh [1] [%],%Inh [2] [%],%Inh [3] [%],%Inh [4] [%],%Inh [5] [%],%Inh [6] [%],%Inh [7] [%],%Inh [8] [%],%Inh [9] [%],%Inh [10] [%]
Cc1n[nH]c2cc(Nc3ccnc(Nc4cccc(CN5CCOCC5)c4)n3)ccc12 [GW682569],0,0,70,55,52,0,0,53,16,2
Cn1ccc2ncnc(Oc3ccc(NC(=O)Nc4cnn(C(C)(C)C)c4)c(Cl)c3)c21,5,2,100,100,0,0,15,0,3,11
C[C@@H](Oc1cc(-n2cnc3ccc(-c4ccncc4)cc32)sc1C(N)=O)c1ccccc1Cl [GSK483724],18,0,37,8,17,2,47,81,0,82
NC(=O)Nc1sc(-c2ccc(F)cc2)cc1C(N)=O [GW789449],0,0,11,39,38,0,0,43,70,23
Cl.c1ccc(Oc2ccc(Nc3ccnc4cc(-c5ccc(CN6CCNCC6)o5)ccc34)cc2)nc1 [GW567142],0,36,70,27,41,0,0,9,0,1
COC(=O)Nc1nc2cc(Oc3ccc(NC(=O)Nc4cc(C(F)(F)F)ccc4Cl)cc3)ccc2[nH]1.Cl [GW697465],11,31,100,98.3,60,0,0,2,0,0
Cn1ccc2ncnc(Oc3ccc(NC(=O)Nc4ccnc(C(F)(F)F)c4)c(Cl)c3)c21,0,0,100,99.6,0,0,0,0,3,13
c1ccc(Oc2ccc(Nc3ccnc4ccc(-c5ccccn5)cc34)cc2)cc1 [GW407034],0,0,14,0,49,15,0,0,0,24
C[C@@H]1CNc2c(sc3ccc4nc(-c5ccncc5)ccc4c23)C(=O)N1,0,55,0,0,0,0,27,99,98.3,99.7
O=C(Nc1ccccc1)c1cccc(Oc2ccc3nccn3n2)c1,40,0,45,42,1,6,11,7,14,0
Cc1ccn2nc(-c3ccc(F)cc3)c(-c3ccncc3)c2c1.Cl [GW457859],0,0,75,82,44,75,0,2,0,0
COc1cc2nccc(Nc3ccc(Oc4ccccc4)cc3)c2cc1OC.Cl [GI261656],0,1,0,22,34,6,0,0,0,0
Nc1nccc(-c2ccc3c(N)n[nH]c3c2)n1 [GSK1034945],0,36,0,0,1,2,0,98.1,89,99.6
O=C(Nc1ccc(Oc2ccc3nc(NC(=O)C4CC4)cn3n2)c(F)c1)c1cccn(-c2ccccc2)c1=O,13,29,99.1,100,13,0,0,0,0,0
CN1CCN(CCCNc2nccc(-c3c(-c4ccc(F)cc4)nn4cc(C(N)=O)ccc34)n2)CC1 [GW622475],0,7,100,82,0,44,0,0,17,20
CS(=O)c1ccc(-c2coc3ccc(-c4n[nH]c(=O)o4)cc23)cc1 (stereo not drawn),0,0,0,15,0,0,29,61,100,66
